The list is not random: actives were taken first. Their share in the collection is about 11%.
HEK293 tox: Cytotoxic Profiling in HEK 293 Cell Line of Diverse Libraries Using Quantitative High-Throughput Screening. HEK 293 viability, ATP luminescence (CellTiter-Glo), 48-72 h. Potency, µM (highest dose often 115 µM), inactives show at the top dose activity change, negative = cytotoxicity, usual class: inhibitors. AID 1345083, 2018. actives 6.6% (n = 94,000); also: nearly all actives have a fitted effect of over 60% in size
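Cells seeded first (HEK 293, 250 cells/well), then compound added by pintool. Incubation ran 48 or 72 hr at 37 degree Celsius. CellTiter-Glo was added and luminescence imaged after 10 min at room temperature.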
FLuc inh: Firefly luciferase inhibition profiling of diverse chemical library using quantitative high-throughput screening; Potency, µM (top dose mostly 115 µM), usual class: inhibitors; Luciferin 4-monooxygenase (Photinus pyralis), P08659; purified P. pyralis luciferase, luminescence, biochemical; AID 1347043, 2019; actives 2.5% (n = 76,000); also: nearly all actives have a fitted effect of over 65% in size
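Inhibitors were tested against purified firefly luciferase in a biochemical, low-substrate format (both substrates at 10uM) and luminescence measured with a CCD imager.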
3T3 cytotox: Cytotoxic Profiling in NIH 3T3 Cell Line of Diverse Libraries Using Quantitative High-Throughput Screening | NIH 3T3 viability, CellTiter-Glo ATP luminescence, 48-72 h | AID 1345082, 2018 | Potency, µM (doses to about 96.7 µM), without a hit: top-dose activity change, negative = cytotoxicity, hits mostly inhibitors | actives 4.3% (n = 94,000); also: nearly all actives have a fitted effect of over 55% in size
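Luminescent ATP readout (CellTiter-Glo, 10 min RT) after 48 or 72 hr compound exposure of NIH 3T3 cells seeded at 400 cells/well in 1536-well format; quantitative HTS.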
NPR1 antag: Natriuretic polypeptide receptor (hNpr1) antagonism - Primary qHTS | Atrial natriuretic peptide receptor 1 (Homo sapiens), P16066 | HEK293 hNpr1 GloSensor cGMP, ANP-stimulated luminescence | Potency, µM (highest dose often 46.3 µM), without a hit: top-dose activity change, negative = inhibition, usual class: inhibitors | actives 1.6% (n = 76,000) | AID 1347048, 2019; calls by dose curve; also: nearly all actives have a fitted effect of over 60% in size
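HEK293 cells stably expressing human Npr1 and cGMP GloSensor pGS-40F, loaded 2 h with 2% GloSensor reagent, given compound 30 min at room temperature. Luminescence read before and 20 min after 0.1 nM hNppA.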
The depositor's hits bear a star; i = inactive; u = inconclusive; x = not tested or not shown; [ ] = dose if it differs, or a comment. Unless noted, calls follow the shape of the dose curve; as a rule, active = well fitted curve in the direction sought with a large enough effect; inconclusive = small, poorly fitted or top-dose-only effect, or another doubt; inactive = no such curve, though single readings can be large; an effect the other way counts as inactive or inconclusive. % is scaled to controls: 0 for no effect and ±100 for the full control effect; potency is read from the fitted curve at half-maximal effect.

SMILES	HEK293 tox	FLuc inh	3T3 cytotox	NPR1 antag
Cn1nc(C(=O)N2CCC(OCCOc3ccccc3)CC2)c2ccccc21	u	40µM*	u	-1%
COc1ccc(C(=O)NC2CCCN(c3cc(-c4ccccc4)[nH]n3)C2)cc1OC (stereo unspecified)	u	28µM*	-29%	-10%
COc1ccc(F)cc1-c1cccc(C(=O)NCCN[S+](C)(=O)[O-])c1	-12%	x	-29%	x
COc1ccc(-c2c(C(=O)NC3CCCCCC3)nc3sccn23)cc1	45µM*	x	-22%	x
CC(C)OC(C)C(=O)N1CCc2onc(-c3ccc(C(F)(F)F)cc3)c2C1 (stereo unspecified)	28µM*	i	u	-28%
COc1cccc(-c2ccc(S(=O)(=O)N3CCSCC3)cc2)n1	45µM*	i	u	-5%
CN(C)C(=O)Cc1c[nH]c2ncc(-c3cccnc3)cc12	-29%[230 µM]	i	25µM*	-1%[70.6 µM]
O=C(CCC1CCCC1)N1CCCC(CN2CCCC2)CC1 (stereo unspecified)	u	i	u	-25%
O=C(NC[C@H]1OC[C@@H](NC2CCCC2)[C@@H]1O)Nc1ccccc1	i	i	i	5%[70.6 µM]
O=C1Nc2ccc(-c3ccc(Cl)cc3)cc2C(=O)N2CCN(C(=O)c3cccnc3)C[C@H]12	45µM*	i	u	2%
O=C(NCc1ccccc1)C1CCN(c2cc(C(F)(F)F)ncn2)CC1	u	i	u	u
COc1ccccc1Nc1ccnc(N2CCCC(C(=O)NCc3ccc(F)cc3)C2)n1 (stereo unspecified)	14µM*	x	20µM*	x
Cc1c(C(C)NC(=O)C(=O)c2ccco2)cnn1-c1cccc2ccccc12 (stereo unspecified)	45µM*	i	u	-8%
C[S+](=O)([O-])c1ccc(-c2nnc3ccc(C(=O)NCc4ccccc4)cn23)cc1	-6%	x	-24%	x
CN(C)CCN(C)[C@@H]1[C@H](O)[C@H](CO)O[C@@H]1CN(Cc1ccc(Cl)cc1)Cc1cccc(Cl)c1	u	i	28µM*	u
O=C(c1ccccc1F)N1CCN(CCn2nc3n(c2=O)CCCC3)CC1	1%	x	1%	x
CN(C)C(=O)c1ccc(-c2ncc3c(n2)OCCN(Cc2ccc(F)cc2F)C3=O)cc1	u	45µM*	-29%[138 µM]	-8%[70.6 µM]
COc1ccc(CN2CC3(CCN(C(=O)c4ccc(F)c(Cl)c4)CC3)C2=O)cc1	u	i	u	-21%
Cc1ccc(Nc2ccnc(N3CCC(C(=O)NCCCc4ccccc4)CC3)n2)cc1	u	x	13µM*	x
O=C(C1CC1)N1CCCN(c2ccc3nnc(C4CC4)n3n2)CC1	-27%[172 µM]	x	-23%[138 µM]	x
COc1ccc(-c2cc(N3CCCC(NC(=O)c4ccc(OC)c(F)c4)C3)n[nH]2)cc1 (stereo unspecified)	40µM*	u	u	-13%
O=C(NC1CCN(c2cc(-c3ccccc3)[nH]n2)C1)c1cc(F)ccc1Cl (stereo unspecified)	u	i	-22%	-9%
COc1ccccc1CCC(=O)N1CCC(Cc2nc(-c3ccccc3)no2)CC1	u	i	u	u
Cc1nc(-c2cccc(Cl)c2)n(CC(=O)Nc2cccc(C(C)C)c2)c(=O)c1CCO	u	i	25µM*	-8%
Cc1c(CC(=O)NC2CCOCC2)c2c(n1Cc1ccccc1F)CCCC2=O	-2%	i	-8%	-1%
SMILES	HEK293 tox	FLuc inh	3T3 cytotox	NPR1 antag
CCOc1ccc(NC(=O)N2CCc3cc(OC)c(OC)cc3C2CNC(=O)NC(C)(C)C)cc1 (stereo unspecified)	u	i	-21%	-15%
CC(=O)Nc1ccc(CN2CCC3(CC2)CC(=O)c2ccc(Cl)cc2O3)cc1	50µM*	i	u	12%
OC1(CNc2cc(C(F)(F)F)nc(N3CCCC3)n2)CCCNCC1 (stereo unspecified)	u	i	-22%	-3%
O=C(NC1CCCN(c2ccnc3ccnn23)C1)c1cccc(Br)c1 (stereo unspecified)	79µM*	x	u	x
CCN1c2cc(C(=O)Nc3ccc(Cl)c(C)c3)ccc2C(=O)N2CCCCC21 (stereo unspecified)	16µM*	i	u	4%
COC(=O)N1CCN(C(=O)c2nc3cccnc3n(CC(C)C)c2=O)CC1	-7%	x	-16%	x
COc1cccc(CC2(CO)CCCN(c3ccc(-c4nccn4C)nn3)C2)c1 (stereo unspecified)	20µM*	i	u	-10%
COc1ccc(C(=O)N2CCC(C(=O)N3CCC(N4Cc5cccn5C4=O)CC3)CC2)cc1	-27%	x	-29%	x
O=C(c1nc(-c2cccc(C(F)(F)F)c2)c2cnccn12)N1CCCC1	u	i	u	23%
Cc1ccccc1Cn1cc(-c2ccncc2)cc1C(=O)N1CCN(c2ccccc2)CC1	u	i	u	0%
Cc1ccc(CNC(=O)N2CCCC(Cc3noc(-c4ccccc4)n3)C2)cc1 (stereo unspecified)	28µM*	i	25µM*	4%
CCn1c2ccccc2c2cc(C(=O)N3C[C@@H](Oc4ccccc4)C[C@@H]3C(=O)NC)ccc21	35µM*	u	u	-14%
O=C(NCc1ccccn1)c1ccc2nnc(-c3ccoc3)n2c1	i	x	-31%[138 µM]	x
Cc1ccc(-c2cc(N3CCCN(C(=O)c4ccc5c(c4)OCO5)CC3)n[nH]2)cc1C	u	i	u	-16%
CC(C)(Oc1nn(Cc2cccc(Cl)c2)c2ccccc12)C(=O)N1CCCC1	u	i	50µM*	-16%[70.6 µM]
O=C1Cc2c(-c3ccccc3OCc3ccccc3)n[nH]c2CN1Cc1ccccn1	100µM*	i	u	-10%[70.6 µM]
Cc1noc2c(N3CCNC(=O)C3)cc(-c3cccc(C(F)(F)F)c3)nc12	u	i	u	-25%[70.6 µM]
O=C(NCc1cccc(C(F)(F)F)c1)c1cn2cc(-c3cccc(C(F)(F)F)c3)sc2n1	-14%	x	-26%	x
O=C(NC1CCCC1)N1CC(Oc2ccccc2-c2nc(-c3ccccc3)no2)C1	u	i	32µM*	-18%
COc1ccc(CNC[C@H]2Cn3c(-c4ccc(Cl)cc4)cnc3CO2)cn1	u	i	u	-20%[70.6 µM]
CCn1c2c(c(=O)n1Cc1ccccc1)CCN(C(=O)C(C)C)C2	i	i	u	4%[70.6 µM]
Cc1ccc(C)c(CN2CCc3nc(N(C)Cc4cccnc4)[nH]c(=O)c3CC2)c1	u	i	u	-4%
COc1ccc(CN[C@H]2C[C@@H](Cc3cc(CN(C)c4ccccc4)on3)C2(C)C)cc1	28µM*	i	u	-30%[70.6 µM]
Cc1nn(-c2ccccc2)c2c1C(C1CC1)N(CC1CN(C(=O)c3ccc(F)cc3)C1)C2=O (stereo unspecified)	35µM*	x	u	x
O=C(NCc1ccccc1)c1ccccc1OC1CN(Cc2ccncc2)C1	40µM*	i	u	-6%
